Measured values as given in PubChem BioAssay (NCI).
Where “and” joins values, the source holds several entries; their conditions need not be identical. Equal values may be shown once. This is part of a sample that, as a whole, favours compounds with a hit. Of some 83,000 tested, about 20% had one in any assay.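 A percent growth of 40 corresponds to 60% growth inhibition; 0 means no net growth; -100 means all cells died. Active threshold: below 10.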 Calls of active or inactive are those of the source.

Test system: OVCAR-3 ovarian
Test: NCI-60 one-dose screen, 48 h (100 = growth as untreated, 0 = no growth, -100 = all killed)
Settings: 10 µM unless noted

Row | Structure (SMILES) | growth
1 | Cc1ccc(Cl)cc1NC(=O)N/C(N)=N/c1nc2ccccc2s1 | -67.7% (active)
2 | Nc1cc(-c2c[nH]c3ccc(Cl)cc23)nc2cc(-c3c[nH]c4ccccc34)nn12 | -52.7% (active)
3 | COc1cc(CNC(=O)C[C@H](C)CCC=C(C)C)ccc1OCc1cn(-c2ccc(Cl)c(Cl)c2)nn1 | 60.1% (inactive)
4 | C[C@@H](Nc1c(C#N)cnc2ccc(-c3cnc4[nH]ncc4c3)cc12)c1ccccc1 | 3.49% (active)
5 | COc1ccc(C2=NN(C(=O)[C@H]3[C@@H](c4ccco4)c4sc(=O)[nH]c4S[C@@H]3C)C(c3ccc4ccccc4c3)C2)cc1 (stereo partly drawn) | 31% (inactive)
6 | Cc1cc(C)c2[nH]c(=O)c(C(c3nnnn3Cc3ccc4c(c3)OCO4)N3CCN(C)CC3)cc2c1 (stereo not drawn) | 122% (inactive)
7 | COc1ccc(NC(=O)N/N=C/c2c[nH]c3ccccc23)cc1 | -34.1% (active)
8 | COc1ccc2[nH]c(O)c(N=NC(=O)c3ccc4nc(-c5ccc(Cl)cc5)[nH]c4c3)c2c1 | 71.8% (inactive)
9 | Cc1ccc(O)cc1Nc1nc(SCCN2CCOCC2)nc2c1cnn2CC(Cl)c1ccc(Br)cc1 (stereo not drawn) | 26.5% (inactive)
10 | CCOc1ccccc1[C@H]1C(C(=O)c2ccc(Cl)cc2)C2(N[C@@H]1c1ccccc1)C(=O)Nc1ccc(Br)cc12 (stereo partly drawn) | -4.84% (active)
11 | CC1(C)CC(=O)C2=C(C1)OC(N)=C(c1nc3ccccc3[nH]1)C2c1ccc(Cl)cc1 (stereo not drawn) | 47.8% (inactive) and 78.4% (inactive)
12 | COc1ccc(-c2cc(C(=O)N=Nc3c(O)[nH]c4ccc(Cl)cc34)c3ccccc3n2)cc1OC | 118% (inactive)
13 | COc1ccc2c(c1)c(-c1cc(N)n3nc(-c4c[nH]c5ccccc45)cc3n1)cn2C | -71.1% (active)
14 | Cc1ccc2c(c1)nc(-c1ccccc1)n2CC(=O)N=Nc1c(O)[nH]c2ccc(Cl)cc12 | -70.3% (active)
15 | CS(=O)(=O)Nc1cccc(-n2c(COc3ccc(OC(F)(F)F)cc3)nc3ccccc32)c1 | 107% (inactive) and 112% (inactive)
16 | Oc1ccc(Cl)c(Nc2nc(SCCN3CCOCC3)nc3c2cnn3CC(Cl)c2ccc(Br)cc2)c1 (stereo not drawn) | 29.9% (inactive)
17 | COc1ccccc1NC(=O)N/N=C/c1c[nH]c2ccccc12 | -32.1% (active)
18 | Nc1cccc(-n2c(COc3ccc(I)cc3)nc3ccccc32)c1 | 87.7% (inactive) and 83.2% (inactive)
19 | O=C1CCC(N2C(=O)c3cccc(NCCCCCC(=O)N4CCN(c5ccc6nc7c(nc6c5C(F)(F)F)C(=O)c5ncccc5C7=O)CC4)c3C2=O)C(=O)N1 (stereo not drawn) | -50.4% (active)

Row | Structure (SMILES) | growth
20 | OCCn1cc(-c2nc3ccc4[nH]ncc4c3c3c2CCCC3)cn1 | 58.8% (inactive)
21 | Cc1ccc(N=Nc2c(N)nn3c(-c4cc5cc(Br)ccc5oc4=O)ccnc23)cc1 | 108% (inactive)
22 | COc1ccc(C(=O)C[n+]2cccc3c4ccccc4ccc32)cc1 | 51.7% (inactive)
23 | CCCCCCCCCc1ccc(C(=O)Nc2cc(C)ccc2C(=O)OC)cc1 | 124% (inactive)
24 | Cc1nc(Nc2ccccn2)sc1C1=NNC(c2ccccc2F)C1 (stereo not drawn) | 24.8% (inactive)
25 | NS(=O)(=O)c1ccc(Nc2nc(N/N=C/c3cc(Br)c(O)c(Br)c3)nc(Nc3ccccc3)n2)cc1 | 20.2% (inactive)
26 | C=CC(=O)Nc1ccc(C(=O)/C=C/c2ccc(N(C)C)cc2)c(O)c1 | -18.3% (active)
27 | CCCCCCCCc1ccc(C(=O)Nc2cccc(O)c2)cc1 | 91.2% (inactive)
28 | Clc1ccc(-c2nc3c4c(-c5ccccc5)c(-c5ccccc5)n(Cc5ccccc5)c4ncn3n2)cc1 | 14.7% (inactive)
29 | Nc1nn2c(-c3cc4cc(Br)ccc4oc3=O)ccnc2c1N=Nc1ccc(S(N)(=O)=O)cc1 | 103% (inactive)
30 | Cc1ccc(C(=O)Nc2cc(-n3ccnc3)cc(C(F)(F)F)c2)cc1-n1cc(-c2cnc3cccnn23)nn1 | 133% (inactive)
31 | Cc1cccc(C)c1Nc1nnc(-c2c[nH]c3ccccc23)o1 | 121% (inactive)
32 | COc1cc(CNC(=O)C[C@H](C)CCC=C(C)C)ccc1OCc1cn(-c2cccc(C(F)(F)F)c2)nn1 | 103% (inactive)
33 | CC1=C(C(=O)OCc2ccccc2)C(c2ccc(N(C)C)cc2)n2c(nc3ccccc32)N1 (stereo not drawn) | 92.6% (inactive)
34 | CCc1ccc(SC2c3cc(OC)ccc3Oc3nc(N)c(C#N)c(N)c32)cc1 (stereo not drawn) | -48.3% (active)
35 | CCCn1c(NC(=O)c2cccc(C(N)=O)c2)nc2cc(CN3CCCCC3)ccc21 | 101% (inactive)
36 | C/C(=N/O)c1ccc(NC(=O)CSc2nnc(-c3ccc(-c4nc5ccc(Cl)cc5[nH]4)cc3)o2)cc1 | -5.29% (active)
37 | CC[C@@]12CC(C(=O)OC)=C3Nc4cc5c(cc4[C@@]34CCN(C[C@H]3O[C@H]31)[C@@H]24)[C@@H]1[C@H](O5)[C@@H](O)[C@@]2(CC)CC(C(=O)OC)=C3Nc4cc(O)ccc4[C@@]34CCN1[C@@H]24 | -15.7% (active)
38 | N#Cc1c(-c2ccc(F)cc2)nc(SCc2ccccc2)nc1N1CCNCC1 | -61.3% (active)
